Experimental data reported in PubChem BioAssay AID588590 (National Center for Advancing Translational Sciences (NCATS), 2011).
Values joined by “and” are separate entries in the source; they are usually repeats but may differ in a detail not shown here. Equal values may be shown once. Screen size: about 390,000 compounds; about 4,000 (1%) were called active. Inconclusive results (about 7%) are left out. Calls come from the whole dose curve; as a rule, active = well fitted inhibition curve with a large enough effect; inconclusive = small, poorly fitted or top-dose-only effect, or another doubt; inactive = no such curve, though single readings can be large or run the other way. For the sample, actives were picked, then their nearest neighbours and some compounds at random.

Molecular target: DNA polymerase iota (Homo sapiens) (UniProt Q9UNA4)
Sequence (Q9UNA4 whole entry, looked up): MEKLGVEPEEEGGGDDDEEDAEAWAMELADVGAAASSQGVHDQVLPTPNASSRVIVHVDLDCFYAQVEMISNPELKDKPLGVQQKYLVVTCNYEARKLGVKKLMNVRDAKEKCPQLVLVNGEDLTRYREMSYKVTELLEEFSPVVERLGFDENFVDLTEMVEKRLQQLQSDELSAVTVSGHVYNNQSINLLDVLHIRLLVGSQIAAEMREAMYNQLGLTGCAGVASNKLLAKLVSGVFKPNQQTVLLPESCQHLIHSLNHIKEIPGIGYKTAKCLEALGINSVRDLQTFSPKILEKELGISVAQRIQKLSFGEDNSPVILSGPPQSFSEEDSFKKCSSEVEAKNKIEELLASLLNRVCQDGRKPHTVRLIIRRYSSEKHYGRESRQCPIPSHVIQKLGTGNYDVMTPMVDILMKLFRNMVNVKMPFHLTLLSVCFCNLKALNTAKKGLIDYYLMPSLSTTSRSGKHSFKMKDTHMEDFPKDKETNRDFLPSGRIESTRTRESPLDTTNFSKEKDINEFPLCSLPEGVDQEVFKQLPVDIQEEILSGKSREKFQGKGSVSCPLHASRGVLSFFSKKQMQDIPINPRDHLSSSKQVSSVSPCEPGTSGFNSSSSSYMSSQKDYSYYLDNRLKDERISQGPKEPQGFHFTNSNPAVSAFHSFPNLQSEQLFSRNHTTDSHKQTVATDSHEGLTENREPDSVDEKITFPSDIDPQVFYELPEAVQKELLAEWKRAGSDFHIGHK
Assay: qHTS for Inhibitors of Polymerase Iota
Details: Pol iota fluorescent replication assay, 10 min; series mostly up to 115 µM; activity, negative = inhibition: at the top concentration
Method in brief: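 Pol iota at 10 nM preincubated 15 min with compounds at room temperature; reaction started with fluorescent substrate, 50 nM final. Fluorescence read kinetically at 0 and 10 min; buffer-only wells as negative control.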
Potency is the fitted concentration of half-maximal effect.

activity, negative = inhibition, inactive:
CCc1cccc(-n2nnc(-c3nsc(NC(=O)c4ccc(C)cc4)n3)c2C)c1 10.3%
CCCS(=O)(=O)C(=C1Nc2ccccc2N1)S(=O)(=O)CCC 2.05%
CN(Cc1ccccc1)c1ncnc2onc(-c3ccc(F)cc3)c12 -14.9%
O=C1c2ccccc2-c2ncnc3c(N4CCOCC4)cc(N4CCOCC4)c1c23 12.6%
COc1ccc(-c2nc3sc(CCNS(=O)(=O)c4ccc(F)c(C)c4)c(C)n3n2)cc1 12.4%
COc1ccc(-n2nc(C(=O)NCCc3ccc(Cl)cc3)c3c4ccccc4n(C)c3c2=O)cc1Cl 21%
CCCCN(CC)CCCNC(=O)c1nn(C)c2c1CS(=O)(=O)c1ccccc1-2 18.5%
CC1CCN(C(=O)CCc2nnc3ccc(NCc4ccco4)nn23)CC1 19.1%
COc1cccc(N=C2SC(C(=O)Nc3cccc(Cl)c3)CC(=O)N2C)c1 (stereo unspecified) -6.41%
Cc1ccc(Nc2c(-c3ccc(C)cc3)nc3cnccn23)cc1 9.48%
CCc1ccc(CNC(=O)c2cc3c(=O)n(CC)c4ccccc4c3s2)cc1 -4.94%
CN(C)c1ccc(/C=c2\[nH]c(=O)/c(=C/c3ccc(N(C)C)cc3)[nH]c2=O)cc1 13.7%
COC(=O)c1scc(-c2ccccc2)c1S(=O)(=O)Nc1ccccc1 2.13%
O=[N+]([O-])c1ccc(/C=C/c2ccc3cccnc3c2)cc1 15.2%
COc1ccc(-c2nc(SCC(=O)N3CCOCC3)n[nH]2)cc1 9.38%
COc1ccc(Cn2c(O)c(/C=C3/C=CC=N3)c(=O)[nH]c2=O)cc1 -9.71%
CCOc1ccccc1NC(=O)CCn1cnnn1 12.4%
CN1CCN(C(CNC(=O)c2ccccc2F)c2ccc3c(c2)OCO3)CC1 (stereo unspecified) 28.1%
CN(Cc1ccccc1)c1ccc(-c2nc(-c3ccccc3)no2)cc1[N+](=O)[O-] 51.2%
COc1ccc(C)cc1NC(=O)CCc1c(C)nn(-c2ccc(N3CCOCC3)nn2)c1C 2.12%
COc1cccc(CNC(=O)CN2C(=O)CCc3cc(S(=O)(=O)N4CCOCC4)ccc32)c1 2.67%
O=C(NC(=S)Nc1cc(C(F)(F)F)ccc1N1CCOCC1)c1ccc(-c2cccc(Cl)c2)o1 -8.99%
CC1=C(C)C(=O)OC(C(C)C2CCC3C4CC=C5CC(OC6OC(COC7OC(CO)C(O)C(O)C7O)C(O)C(O)C6O)CC(O)C5(C)C4CCC23C)C1 (stereo unspecified) -19.9%
Cc1c(NC(=O)Cc2ccccc2)cccc1-c1nc2cccnc2s1 11.6%
COc1ccc(-c2cc(-c3ccccc3)nc3c2COc2ccc(Cl)cc2-3)cc1 16.9%
Cc1ccc(N2CC(c3nnc(Cc4ccccc4Cl)o3)CC2=O)cc1 (stereo unspecified) -8.99%
CC(C)(C)OC(=O)N1CCC(c2c(C(=O)Nc3ccc4c(c3)OCO4)cnn2-c2ccccc2)CC1 16.7%
CCOC(=O)c1c(SCC(=O)Nc2cccc(C)c2C)nc(=O)[nH]c1C -9.72%
Cc1ccc(C(=O)N/C(=C\c2ccco2)C(=O)N2CCSCC2)cc1C 21.8%
COc1ccccc1/C=C/C(=O)OCC(=O)NC1CCCCCC1 36.9%
Cc1ccc(NC(=O)c2nc(S(=O)(=O)Cc3cccc(C)c3)ncc2Cl)cc1 -13.9%
O=C(CSc1ccccc1)Nc1cccc(S(=O)(=O)N2CCOCC2)c1 -11.4%
CCc1ccc(NC(=O)CN2C(=O)CCSc3ccc(S(=O)(=O)N4CCCC4)cc32)cc1 8.35%
COc1ccc(CCNC(=O)c2nn(C)c3c2CSc2ccccc2-3)cc1OC -19.9%
S=c1[nH]nc(-c2ccco2)n1/N=C/c1ccc(Br)s1 7.83%
CCCCOc1ccc(C(=O)NO)cc1 20.2%
CC(=O)c1ccc(NC(=O)c2nc3nc(C)cc(C(F)F)n3n2)cc1 -14.5%
O=C(CSc1nc(=O)n2ccccc2n1)Nc1ccc2c(c1)OCCO2 15%
COc1cc2nc(C#Cc3nc4cc(OC)c(OC)cc4[nH]3)[nH]c2cc1OC 36.6%
COc1ccc(-c2ccnc(SCC(=O)N3CCOCC3)n2)cc1 -10.2%
C/C(CC(=O)N1CCN(C=O)CC1)=N\NC(=O)c1ccc(Br)cc1 -25.6%
CN(C(=O)CSc1nnc(NC(=O)Nc2ccccc2)s1)c1ccccc1 8.04%
O=C(OCN1C(=O)c2ccccc2C1=O)/C(=C\c1ccco1)NC(=O)c1ccccc1 -18.1%
O=C(Nc1ccc(S(=O)(=O)N2CCC(c3nc4ccccc4s3)CC2)cc1)c1ccccc1F 19.1%
Cc1cc(C)c2oc(C(=O)Nc3ccc(S(=O)(=O)N4CCCCCC4)cc3)cc(=O)c2c1 5.81%
CCn1c(C)c(C)c2cc(C(=O)NCCc3cc(OC)ccc3OC)ccc21 10.3%
Cc1ccc(S(=O)(=O)N2CCCc3cc(NS(=O)(=O)c4cc(C)ccc4C)ccc32)cc1 12.8%
CCSc1nnc2c(n1)OC(c1ccc(OCC(=O)O)cc1)Nc1ccccc1-2 (stereo unspecified) -9.22%
Cc1noc2ncnc(NCc3ccccc3Cl)c12 -9.96%
Cc1ccc2[nH]c3c(=O)n(CC(=O)NC(C)C)ncc3c2c1 -5.61%
O=C(Cc1cccs1)Nc1ccc([N+](=O)[O-])cc1 -7.17%
Fc1ccc(CSc2nc(NCc3ccccc3)c3ccccc3n2)cc1 2.18%
O=C(COC(=O)/C=C/c1cccc(Cl)c1)NCCc1ccccc1 17.7%
COc1ccc(NC(=O)CSc2nc3ccccc3n2CC(=O)N2CCCCC2C)cc1 (stereo unspecified) -7.07%
O=C(COC(=O)c1cccnc1Cl)NC(=O)NC1CCCCC1 -3.55%
CCCN1CCC(=O)N(C(CSc2ccc(OC)cc2)Cc2ccccc2)CC1 (stereo unspecified) 14.6%
Cc1ccc(C)c(S(=O)(=O)c2nnn3c2nc(N2CCOCC2)c2sccc23)c1 28.5%
O=C(CN1CCSc2ccccc21)N1CCN(c2ccccc2)CC1 5.88%
CN(C)c1ccc(/C=C/c2c3ccccc3nc3ccccc23)cc1 -2.85%
Cc1ccccc1OCC(=O)Nc1c(C(=O)Nc2ccccc2F)oc2ccccc12 48.3%
O=C(CSc1nc(Nc2ccc(F)c(F)c2)c2ccccc2n1)c1ccc(Cl)cc1 14.1%
COc1ccccc1Nc1cc(C(=O)NCCCN(C)C2CCCCC2)c2ccccc2n1 9.81%
CCOc1ccc(-n2nc3ccc(NC(=O)c4ccc(OC)c(Cl)c4)cc3n2)cc1 23.2%
Cc1ccc(C)c(N2CCN(C(=O)Cn3nc(C)c4sc5ccccc5c4c3=O)CC2)c1 13.8%
Cc1ccc(-n2c(=O)c3cccnc3n2CC(=O)Nc2ccccc2C(F)(F)F)cc1C -0.67%
O=S(=O)(c1ccc2nc(N3CCN(c4cccc(Cl)c4)CC3)ccc2c1)N1CCCCC1 -5.47%
Cc1ccc(-n2ncc3c(=O)n(-c4ccc(C)c(C)c4)c(-c4ccco4)nc32)cc1 24.7%
CCn1cc(C(=O)N2CCN(c3cc(C)ccc3C)CC2)c(=O)c2cc(S(=O)(=O)N(C)C3CCCCC3)ccc21 7.13%
CN1CCN(/[N+]([O-])=N/Oc2ccc([N+](=O)[O-])cc2[N+](=O)[O-])CC1 22.3%
CCOC(=O)c1ccc(NC(=O)c2csc3c2CCCCC3)cc1 45.5%
O=C(Cn1ncn2nc(-c3cccs3)cc2c1=O)NCc1cccc(Br)c1 8.76%
CC1(C)CC(=O)C/C(=N\NC(=O)c2cccs2)C1 1.79%
COc1cc(NC(=O)c2nc3ccccc3nc2C)cc(OC)c1OC 33.3%
Cc1c(C)n(Cc2ccc(Cl)cc2)c2ccc(C(=O)NCCc3ccc(S(N)(=O)=O)cc3)cc12 -6.81%
COc1ccc(Cl)cc1NC(=O)CCC(=O)c1ccc(C)cc1 23.5%
CC(=O)N1CCCc2cc(S(=O)(=O)N3CCC(C(=O)NC4CCCCC4)CC3)ccc21 11.2%
COc1cc(-c2noc(-c3ccc(N4CCCC4)c([N+](=O)[O-])c3)n2)cc(OC)c1OC 13.9%

Potency, active:
O=c1[nH]n(-c2ccc([N+](=O)[O-])cc2)c(=O)c2ccccc12 10 µM
Cn1c(CC(=O)NNC(=O)c2ccccc2F)nc2ccccc21 70.8 µM
C/C(=N\Nc1ccc(S(N)(=O)=O)cc1[N+](=O)[O-])c1cccs1 25.1 µM
CC(/C=C/C1(O)C(C)CC(=O)CC1(C)C)OC1OC(CO)C(O)C(O)C1O (stereo unspecified) 79.4 µM
C=C(C)C(=O)O[C@H]1C/C(C)=C\C(=O)/C=C(\C)[C@H](O)[C@@H]2OC(=O)C(=C)[C@@H]21 35.5 µM
Cc1ccc(NC(=O)CN2C(=O)C(c3ccc(F)cc3)=NC23CCCCCC3)c(C)c1 44.7 µM
CC(C)c1ccc(Nc2nnc(SCC(=O)c3nnc(-c4ccccc4)o3)s2)cc1 22.4 µM
Cc1cc(-c2n[nH]c(=S)n2/N=C/c2ccco2)n[nH]1 44.7 µM
C[N+](C)(CCCCCC[N+](C)(C)CCCN1C(=O)c2cccc3cccc(c23)C1=O)CCCN1C(=O)c2cccc3cccc(c23)C1=O 2.24 µM and 20 µM
O=C(/C=C/c1ccco1)NC(=S)Nc1ccccc1Br 25.1 µM
O=C(NC1=CC(=O)c2ccccc2C1=O)c1ccccc1 3.55 µM
CCc1ccc(N2CC(C(=O)NC3=NCCS3)CC2=O)cc1 (stereo unspecified) 89.1 µM
CS(=O)(=O)N(CC(=O)NCc1ccco1)c1ccc2c(c1)OCO2 70.8 µM
O=C1/C(=C\c2ccc([N+](=O)[O-])cc2)CS(=O)(=O)C/C1=C/c1ccc([N+](=O)[O-])cc1 11.2 µM
CN(C)/C=C1/Nc2ccccc2C1=O 28.2 µM
COCCNC(=O)Nc1ccc2nc(-c3ccco3)c(-c3ccco3)nc2c1 2.82 µM
Cc1csc(SCC(=O)Nc2sccc2C#N)n1 22.4 µM
C=C1c2c(Cl)ccc(O)c2C(O)=C2C(=O)[C@]3(O)C(O)=C(C(N)=O)C(=O)[C@@H](N(C)C)[C@@H]3[C@@H](O)C12 (stereo partly specified) 2.51 µM
CN(c1ccccc1)S(=O)(=O)c1ccc(Cl)c(C(=O)OCC(=O)NCc2ccco2)c1 44.7 µM
